The record followed here is PubChem BioAssay AID1508622 (National Center for Advancing Translational Sciences (NCATS), 2021).

Active and inactive are the calls of the source. A call without a number means that no potency is given here. Calls follow the shape of the dose curve; as a rule, active = well fitted activation curve with a large enough effect; inconclusive = small, poorly fitted or top-dose-only effect; inactive = no such curve, though single readings can be large or run the other way.
Potency is read from the fitted curve at half-maximal effect.

The nature of this assay: Confirmatory qHTS for Identification of Small Molecule Activators of Huntingtin-Antisense Promoter Activity. The following applies: HEK293 HTT-AS promoter firefly luciferase reporter, 24 h; series mostly up to 57.5 µM. Put shortly: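 2,500 luciferase reporter HEK293 cells/well; 24 h culture; cpds up to 57.5 uM final, PTC124 50 uM ctrl; 24 h, 37C; Dual-Glo FLuc reagent, 10 min RT; lum. Norm.: vehicle 0%, zero RLU -100%.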
(qHTS replaces the single test concentration by a dilution series.)
Consider `CC(C)c1nc2ccc(C(=O)NCCCN3CCN(c4cccc(Cl)c4)CC3)cc2o1`, for which the Potency result is “inactive”.

Turning to `Cc1ccc(Cl)cc1N1CCN(C(=O)Cn2cnc3nc4c(cc3c2=O)CCCC4)CC1`, the Potency entry was “inactive”.

In the case of `CC(C)c1ccc(CNC(=O)c2ccc(N3CCCC3)c(NC(=O)NCc3ccc(F)cc3)c2)cc1`, the Potency result is “inactive”.

As to `COc1ccc(CCNC(=O)c2cc3sccc3n2Cc2ccc(Cl)cc2)cc1OC`, the Potency result was “inactive”.

Consider `CCCCOc1ccc(C(=O)Nc2ccc3c(c2)CCCN3C(=O)c2cccs2)cc1`, for which the Potency result is “inactive”.

Take `O=C(O)c1ccc2c(c1)N(Cc1ccc(F)cc1)C(=O)c1ccccc1S2=O` (centres undefined): the Potency entry was “inactive”.

For `CCc1ccccc1N(C)C(=O)C1CCCN(c2ncnc3c2nc2n3CCCCC2)C1` (centres undefined), the Potency result was “inactive”.

As to `Cc1oc(-c2ccc(C(=O)NCc3ccccc3Cl)cc2)nc1CN1CCc2ccccc21`, the Potency entry is “inactive”.

Turning to `CCN(Cc1ccccc1)C(=O)C1CCC(CNS(=O)(=O)c2ccc3c(c2)CCCC(=O)N3)CC1` (centres undefined), the Potency result is “inactive”.

With `CCOc1ccccc1NS(=O)(=O)c1ccc2c(c1)CC(C)N2C(=O)C1CC1` (centres undefined), the Potency result is “inactive”.

As for `CC(C)c1ccc(NC(=O)CSC2=Nc3ccccc3C3=NC(CCC(=O)NCc4ccc(F)cc4)C(=O)N23)cc1` (centres undefined), the Potency entry was “inactive”.

In the case of `CCN(CC)CCNC(=O)c1c(C)[nH]c(C=C2C(=O)Nc3ccc(F)cc32)c1C`, the Potency result is “inactive”.

For `Cc1ccc(Cl)cc1-n1ncc2c(N3CCC(C)CC3)ncnc21`, the Potency result is “inactive”.

Regarding `CCc1ccc(CNC(=O)Cn2ccc3cc(S(=O)(=O)N4CCCCCC4)ccc32)cc1`, the Potency entry was “inactive”.

On to `Fc1ccc(-c2csc(=Nc3cccc(C(F)(F)F)c3)n2Cc2ccc3c(c2)OCO3)cc1`, for which the Potency entry is “inactive”.

In the case of `COc1ccc(Nc2sc(C(=O)c3ccccc3)c(N)c2C(=O)Nc2cc(C)ccc2C)c(OC)c1`, the Potency result was “inactive”.

Regarding `CCCCC(CC)CNC(=O)Cc1ccc(-n2c(=O)[nH]c3ccccc3c2=O)cc1` (centres undefined), the Potency entry is “inactive”.

Take `COc1ccc(CNS(=O)(=O)c2ccc(N3CCCCS3(=O)=O)cc2)cc1`: the Potency result was “inactive”.

Turning to `COc1ccc(Cn2c(SCc3ccc(C(=O)NC4CCCC4)cc3)nc3ccncc32)cc1`, the Potency result is “inactive”.

For the molecule `Cc1ccc(C)c(N2CCN(C(=O)Cn3cnc4nc5c(cc4c3=O)CCCC5)CC2)c1`, the Potency result was “inactive”.

On to `COc1ccc(N2CCN(C(CNC(=O)c3ccc(C)cc3)c3ccc4c(c3)OCO4)CC2)cc1` (centres undefined), for which the Potency entry is “inactive”.

In the case of `Cc1ccc(CCNC(=O)C(C)n2nc(C)c3c(C)n(-c4ccc(C)cc4)nc3c2=O)cc1` (centres undefined), the Potency result was “inactive”.

For `COc1ccc(NC(=O)C(=O)NCC(c2cccnc2)N2CCc3ccccc3C2)cc1` (centres undefined), the Potency result is “inactive”.

Consider `Cc1cc(N2CCCCC2)nc2ccc(NC(=O)/C=C/c3ccc(OC(C)C)cc3)cc12`, for which the Potency entry was “inactive”.

Turning to `CCOc1ccc(C2=C(C(=O)CC)Sc3nncn3N2C(=O)CC)cc1`, the Potency result is “inactive”.

With `CCOc1ccc(S(=O)(=O)NCCc2csc(-c3ccc(Cl)cc3)n2)cc1`, the Potency entry was “inactive”.

In the case of `CCOc1ccccc1NC(=O)c1ccc(F)c(S(=O)(=O)N2CCN(c3ccc(F)cc3)CC2)c1`, the Potency result is “inactive”.

For the molecule `COc1ccc2nc(N3CCN(C(=O)CS(=O)(=O)c4ccc(C)cc4)CC3)sc2c1`, the Potency entry is “inactive”.

As for `CCCNc1nc(NCc2ccccc2OC)c2cnn(C)c2n1`, the Potency entry is “inactive”.

`CCN(Cc1ccccc1)S(=O)(=O)c1ccc(N2CCCCS2(=O)=O)cc1`: the Potency result is “inactive”.

For the molecule `CC(C)[C@H](C(=O)Nc1ccc(C(=O)NO)cc1)c1ccccc1`, the Potency was 1900 nM (active).

Consider `COc1cc(NC(=O)NC(C)c2c(-n3cccc3)sc3c2CCCC3)cc(OC)c1OC` (centres undefined), for which the Potency entry was “inactive”.

Consider `COc1ccc(CCNC(=O)c2ccc3c(c2)CCN3S(=O)(=O)c2ccc(C)cc2)cc1`, for which the Potency result is “inactive”.

For `Cc1[nH]c2ccccc2c1CCNCc1ccc(C=CC(=O)NO)cc1`, the Potency is 1900 nM (active).

For `CCc1c(C)sc2c1CCN(Cc1ccc(F)cc1)C2c1ccccc1` (centres undefined), the Potency result is “inactive”.

For `CSc1ccc(/C=C/c2nc3ccccc3n2S(=O)(=O)c2ccc(F)c(C)c2)cc1`, the Potency is 135 nM (active).

Consider `COc1ccc(-c2nc(CNS(=O)(=O)c3ccc(F)cc3)cs2)cc1`, for which the Potency result was “inactive”.

Take `O=C(c1ccc(CS(=O)c2ccccc2Cl)o1)N1CCN(c2cccc(C(F)(F)F)c2)CC1` (centres undefined): the Potency entry was “inactive”.

Consider `CC(C)OCc1cc(CN2CCN(c3ccccc3)CC2)c(O)c2ncccc12`, for which the Potency result is “inactive”.
